# Assay results taken from PubChem BioAssay (NCATS).
# Values without a mark were called inactive. Results filed as inconclusive are left out. The source made the active and inactive calls. Unless noted, calls come from the whole dose curve; as a rule, active = well fitted curve in the direction sought with a large enough effect; inconclusive = small, poorly fitted or top-dose-only effect, or another doubt; inactive = no such curve, though single readings can be large; an effect the other way counts as inactive or inconclusive.
# Tests used:
# [1] = test system: Zika virus NS2B-NS3 protease; test: Primary screen GU AMC qHTS for Zika virus inhibitors (AID 1347154);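 note: 0% = no-inhibitor control and -100% = no-enzyme control; nearly all actives have a fitted effect of over 70% in size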
# Outline: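 Unlinked Zika NS2B hydrophilic domain/NS3 protease domain noncovalent complex (25 nM final) in 10 mM Tris-HCl pH 8.0, 0.01% Tween 20, with AMC peptide substrate. Fluorescence (ex 340, em 450 nm) change over 15 min, room temperature; percent inhibition fitted to 4-parameter Hill equation.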
# [2] = test system: Zika virus NS2B-NS3 protease (linked construct); test: Confirmatory screen NINDS AMC qHTS for Zika virus inhibitors (AID 1347152); note: potency is the fitted concentration of half-maximal effect; nearly all actives have a fitted effect of over 70% in size
# Outline: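 Purified NS2B-NS3 protease with NS2B hydrophilic domain linked to NS3 protease domain by flexible linker, 1 nM final in 10 mM Tris-HCl pH 8.0, 0.01% Tween 20. Compounds preincubated 15 min, room temperature; Bz-Nle-KRR-AMC 10 microM (Km 18.3 µM); 15-min fluorescence change, 4-parameter Hill fit.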
# [3] = Confirmatory screen NINDS Rhodamine qHTS for Zika virus inhibitors (AID 1347161); note: nearly all actives have a fitted effect of over 60% in size; note: potency is the fitted concentration of half-maximal effect;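 for activity change, negative = inhibition: purified Zika NS2B-NS3 protease with linked NS2B cofactor domain and Rhodamine110 peptide substrate; series mostly up to about 110 µM; plate controls were no-inhibitor control for no effect and no-enzyme control for full effect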
# Outline: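 Purified linked NS2B-NS3 protease (NS2B hydrophilic domain joined to NS3 protease by flexible linker), 25 nM in 10 mM Tris-HCl pH 8.0, 0.01% Tween 20. Compounds titrated, 15 min preincubation at room temperature; 1.5 microM Rhodamine110 substrate, FITC fluorescence change over 15 min.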
# [4] = test system: Zika virus NS2B-NS3 protease (linked); test: 384 well plate NINDS AMC confirmatory qHTS for Zika virus inhibitors (AID 1347163); note: potency is the fitted concentration of half-maximal effect; nearly all actives have a fitted effect of over 50% in size
# Outline: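 Linked protease 5/30/60 nM final; cpds up to 1 mM final, ~15 min preinc. Substrate Ac-VKTGKR-AMC 30 microM final. RT, dark, 25 min; FI ex 355/em 460; normalized to no-enzyme/no-inhibitor ctrls.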
# [5] = test system: Zika virus NS2B-NS3 protease (linked construct); test: 384 well plate NINDS Rhodamine confirmatory qHTS for Zika virus inhibitors (AID 1347164);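 note: fluorescence from protease cleavage of Ac-LKRR-rhodamine 110 substrate; potency is the fitted concentration of half-maximal effect; nearly all actives have a fitted effect of over 65% in size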
# Outline: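 Linked protease at a final 5 nM, 30 nM or 60 nM was preincubated ~15 min with compounds, then given 10 microM Ac-LKRR-Rhodamine 110. Fluorescence (ex 485/em 538 nm) after 25 min in the dark at room temperature.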
# [6] = Tertiary RLuc qRT-PCR qHTS assay for Zika virus inhibitors (AID 1347169); note: top concentration of the series differs between compounds; % is set by controls: 0 for no effect and ±100 for the full control effect; nearly all actives have a fitted effect of over 55% in size
# Outline: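 Vero cells (1,000 per well) plated overnight at 37 degrees C, treated with compound in DMSO, then infected with recombinant ZIKV-RLuc (Cambodian) at MOI 1-2 for 48-72 hrs. Live-cell Renilla luciferase substrate added; luminescence read after 1-1.5 hrs.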
# [7] = target: Cytochrome P450 1A2 (Homo sapiens) (UniProt P05177); test: p450-cyp1a2 (AID 410; calls by dose curve; note: potency is the fitted concentration of half-maximal effect)
# Cytochrome P450 1A2 (Homo sapiens), sequence (P05177 whole entry, looked up): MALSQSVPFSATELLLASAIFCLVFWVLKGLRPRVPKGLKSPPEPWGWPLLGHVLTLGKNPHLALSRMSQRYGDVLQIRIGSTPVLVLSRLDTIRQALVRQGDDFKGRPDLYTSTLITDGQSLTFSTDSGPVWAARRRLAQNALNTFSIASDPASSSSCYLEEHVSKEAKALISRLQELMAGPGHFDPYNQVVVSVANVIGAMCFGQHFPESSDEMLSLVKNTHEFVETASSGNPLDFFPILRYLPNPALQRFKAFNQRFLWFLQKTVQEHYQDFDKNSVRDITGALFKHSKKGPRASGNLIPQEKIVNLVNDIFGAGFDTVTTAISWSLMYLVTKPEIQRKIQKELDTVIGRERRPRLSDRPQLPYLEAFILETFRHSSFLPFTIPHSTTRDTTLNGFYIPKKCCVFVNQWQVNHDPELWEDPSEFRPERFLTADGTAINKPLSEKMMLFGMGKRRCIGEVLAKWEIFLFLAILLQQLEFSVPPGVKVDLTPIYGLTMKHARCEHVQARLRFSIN
# Outline: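 Human CYP1A2 (20nM) demethylated Luciferin-ME at its Km (100uM) in 100mM KPO4. After 10 min compound preincubation, NADPH regeneration ran the reaction 60 min at room temperature. Luciferin was read by luminescence, normalized to 57 uM furafylline.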
# [8] = target: Glucocorticoid receptor (Homo sapiens) (UniProt P04150); test: GR-GFP Redistribution (AID 450;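 active = compounds whose dose series gives a full or clear partial fitted curve of increased nuclear translocation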; note: potency is the fitted concentration of half-maximal effect); settings: U2OS GR-GFP nuclear translocation, laser cytometry, 2 h
# Glucocorticoid receptor (Homo sapiens), sequence (P04150 whole entry, looked up, the tested form may be a part): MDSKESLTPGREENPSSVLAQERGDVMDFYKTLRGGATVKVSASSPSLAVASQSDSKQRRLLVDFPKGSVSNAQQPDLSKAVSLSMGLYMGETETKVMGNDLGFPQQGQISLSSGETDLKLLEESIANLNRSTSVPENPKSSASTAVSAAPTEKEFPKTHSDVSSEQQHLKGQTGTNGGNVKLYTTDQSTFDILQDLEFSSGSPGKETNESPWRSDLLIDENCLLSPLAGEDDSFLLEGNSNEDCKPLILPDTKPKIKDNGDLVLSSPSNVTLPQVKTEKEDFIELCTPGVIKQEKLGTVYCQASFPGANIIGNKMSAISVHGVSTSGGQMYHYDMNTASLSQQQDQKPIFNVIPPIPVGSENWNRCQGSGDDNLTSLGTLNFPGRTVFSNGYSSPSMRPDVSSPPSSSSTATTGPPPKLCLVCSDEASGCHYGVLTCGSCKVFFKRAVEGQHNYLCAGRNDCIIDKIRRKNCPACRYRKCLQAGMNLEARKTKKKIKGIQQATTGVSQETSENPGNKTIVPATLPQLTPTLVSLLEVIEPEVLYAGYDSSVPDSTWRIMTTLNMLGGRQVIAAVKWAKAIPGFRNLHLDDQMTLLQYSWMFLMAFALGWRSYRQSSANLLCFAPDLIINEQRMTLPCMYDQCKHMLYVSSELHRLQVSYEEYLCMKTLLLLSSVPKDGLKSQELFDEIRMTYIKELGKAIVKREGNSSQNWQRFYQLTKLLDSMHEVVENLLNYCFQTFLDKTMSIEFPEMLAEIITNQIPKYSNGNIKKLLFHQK
# [9] = target: Glucocorticoid receptor (Homo sapiens) (UniProt P04150); test: GR-EFC Redistribution (AID 451; calls by dose curve; note: potency is the fitted concentration of half-maximal effect); settings: CHO-K1 GR-EFC translocation, beta-gal luminescence, 2 h
# Outline: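 CHO-K1 cells stably expressing nuclear-localized β-gal enzyme acceptor and GR fused C-terminally to the enzyme donor fragment; ligand-driven nuclear translocation restores β-gal by complementation. Compounds titrated up to 46 uM final, 2 h at 37 °C; luminescence read.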
# [10] = target: Cytochrome P450 3A4 (Homo sapiens) (UniProt P08684); test: qHTS Assay for Activators of Cytochrome P450 3A4 (AID 885); note: nearly all actives have a fitted effect of over 65% in size
# Cytochrome P450 3A4 (Homo sapiens), sequence (P08684 whole entry, looked up): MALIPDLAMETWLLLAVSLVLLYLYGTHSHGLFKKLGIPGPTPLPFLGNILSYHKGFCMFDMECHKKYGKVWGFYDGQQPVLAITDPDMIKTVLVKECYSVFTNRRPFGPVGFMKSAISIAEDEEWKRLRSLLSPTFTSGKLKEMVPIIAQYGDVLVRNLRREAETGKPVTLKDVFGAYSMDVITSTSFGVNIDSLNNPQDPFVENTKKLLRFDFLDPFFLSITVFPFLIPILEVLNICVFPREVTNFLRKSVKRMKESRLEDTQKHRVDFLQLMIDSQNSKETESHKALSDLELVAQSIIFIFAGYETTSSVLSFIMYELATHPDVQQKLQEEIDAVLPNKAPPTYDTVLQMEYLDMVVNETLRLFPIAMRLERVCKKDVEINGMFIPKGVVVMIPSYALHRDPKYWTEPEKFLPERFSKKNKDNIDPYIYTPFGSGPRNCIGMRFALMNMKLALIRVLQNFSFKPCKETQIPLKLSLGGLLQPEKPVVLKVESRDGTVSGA
# Outline: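 Human CYP3A4 (20 nM) with Luciferin-PPXE at 25 uM (its KM) in 200 mM KPO4; 10 min compound preincubation, then NADPH regeneration and 60 min reaction at RT. Luciferin read by luminescence; normalized to 57 uM ketoconazole full inhibition.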
# [11] = test system: Zika virus NS2B-NS3 protease (unlinked complex); test: Confirmatory screen GU AMC qHTS for Zika virus inhibitors (AID 1347153);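 note: percent inhibition with 0% = no inhibitor control and 100% = no enzyme control; nearly all actives have a fitted effect of over 70% in size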
# Outline: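 Unlinked NS2B-NS3 complex (25 nM) in 10 mM Tris-HCl pH 8.0, 0.01% Tween 20 preincubated 15 min with compound, then 10 microM Bz-Nle-KRR-AMC (Km 18.3 µM). Fluorescence change over 15 min, normalized, Hill-fitted.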
# [12] = Vero cells viability qHTS for Zika virus inhibitors (AID 1347167); note: % is set by controls: 0 for no effect and ±100 for the full control effect
# Outline: (§1)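 Counter-screen for cytotoxicity of hits from NS2B-NS3 protease qHTS. Overnight-attached cells (2.5 x 10^5 cells/mL, DMEM/4% FBS) were dosed in titration, incubated 24 to 48 hours, then assayed by CellTiter Glo.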
# [13] = HepG2 cells viability qHTS for Zika virus inhibitors (AID 1347168); note: potency is the fitted concentration of half-maximal effect
# Outline: as §1
# [14] = ZIKV-mCherry secondary qHTS for Zika virus inhibitors (AID 1347158); note: top concentration of the series differs between compounds
# Outline: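 Vero cells, 5,000/well, plated overnight at 37 °C, then compound added and infected with recombinant ZIKV-mCherry at MOI 1 for 48-72 h. PFA-fixed, Hoechst nuclear stain, high-content imaging; cells with mCherry intensity above 450 RFU scored infected, reported as percent infection.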
smiles,measurement,setting,value
NCC(O)COc1cccc2ccccc12 (configuration not stated),Potency,[1],inactive
C[C@@H](Cc1ccccc1)Nc1ncnc2c1ncn2[C@@H]1O[C@H](CO)[C@@H](O)[C@H]1O,Potency,[1],inactive
Nc1ncnc2c1ncn2C1C[C@H](O)[C@@H](CO)O1 (some centres not stated),Potency,[1],inactive
O=C(O)CCC/C=C\C[C@@H]1C(/C=C/[C@@H](O)COc2cccc(C(F)(F)F)c2)[C@@H](O)C[C@@H]1O (some centres not stated),"activity change, negative = inhibition",[1],0.372% [at 6.83 µM]
Clc1cc(OCc2nnc3sc(Cc4ccccc4)nn23)c(Cl)cc1OCc1nnc2sc(Cc3ccccc3)nn12,Potency,[2],12.6 µM (active)
same,Potency,[3],3.55 µM (active)
same,Potency,[4],28.2 µM (active)
same,Potency,[5],7.94 µM (active)
same,Potency,[6],inactive
Cc1c(-c2ccc(O)cc2)nn(-c2ccc(O)cc2)c1-c1ccc(OCCN2CCCCC2)cc1,Potency,[7],12.6 µM (active)
same,Potency,[8],> 46 µM
same,Potency,[9],> 46 µM
same,Potency,[10],inactive
same,Potency,[11],inactive
same,Potency,[3],inactive
same,Potency,[12],inactive
same,Potency,[13],29.4 µM (active)
Cc1c(C(=O)N(C)C2CCCCC2)sc2nc3ccc(N)cc3n12,Potency,[1],inactive
Clc1ccc(-c2nn3c(COc4cc(Cl)c(OCc5nnc6sc(-c7ccc(Cl)cc7)nn56)cc4Cl)nnc3s2)cc1,Potency,[2],20 µM (active)
same,Potency,[14],inactive
same,Potency,[3],6.31 µM (active)
same,Potency,[4],14.1 µM (active)
